# Laboratory results from PubChem BioAssay (Tox21).
# A number with no mark means an inactive call. Inconclusive results are not listed. Where a call stands in place of a potency, no number is given. Calls of active or inactive are those of the source. Unless noted, calls follow the shape of the full dose curve.
# Tests used:
# [1] = Nuclear factor erythroid 2-related factor 2/antioxidant responsive element (Nrf2/ARE) small molecule agonists: luciferase reporter gene qHTS assay in human keratinocytes (AID 1919969); also: nearly all actives have a fitted effect of over 35% in size; also: potency is read from the fitted curve at half-maximal effect
# [2] = target: Gonadotropin-releasing hormone receptor (Homo sapiens) (UniProt P30968); assay: Human gonadotropin-releasing hormone receptor (GnRHR) small molecule agonists, calcium flux assay in GnRHR-HEK293 cells (AID 1920063); also: nearly all actives have a fitted effect of over 35% in size
# Procedure, shortened: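 We seeded human GnRHR-expressing HEK293 cells for 18 hours, loaded them with calcium dye for an hour at 37 C, added test compounds, and recorded fluorescence intensity kinetically for three minutes.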
# [3] = target: KiSS-1 receptor (Homo sapiens) (UniProt Q969F8); assay: Human kisspeptin (KISS1R) small molecule agonists, calcium flux assay in KISS1R-HEK293 cells (AID 1920064; active = well fitted activation curve with a large enough effect in the repeat runs)
# Procedure, shortened: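 Kinetic calcium assay, 1 s sampling over 3 min at Ex/Em 480/540, in HEK293 cells engineered with human KISS1R; compounds delivered in DMSO after 1 h dye loading.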
# [4] = G protein-coupled receptor (GPCR) small molecule agonists, calcium flux assay: HEK293 wild type cell line counter screen (AID 1920065)
# Procedure, shortened: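 Calcium-sensitive dye, loaded 1 h at 37 C into cells cultured 18 h, reports compound-evoked calcium release as fluorescence (Ex/Em 480/540), measured over 3 min. Agonist mode; 15-point titrations, triplicate.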
# [5] = p53 small molecule agonists, cell-based qHTS assay with human liver microsomes (AID 1963577)
# Procedure, shortened: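 Fluorescence of the beta-lactamase reporter in p53RE-bla cells, detected with LiveBLAzer substrate (2 h, room temperature, dark), served as the read-out after 16 h compound exposure at 37 C with human liver microsomes and NADPH, each 0.5 mg/mL final.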
# [6] = p53 small molecule agonists, cell-based qHTS assay with rat liver microsomes (AID 1963578)
# Procedure, shortened: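 Cells carrying a p53 response element–beta-lactamase reporter were plated and rested 5 h, then dosed with compound in DMSO plus rat liver microsomes and NADPH, each at 0.5 mg/mL final. After 16 h at 37 C, LiveBLAzer substrate was added for 2 h.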
# [7] = p53 small molecule agonists, cell-based qHTS assay with human liver microsomes: qHTS cell viability counter screen (AID 1963579); also: nearly all actives have a fitted effect of over 45% in size
# Procedure, shortened: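 Cytotoxicity counter screen: p53RE-bla, 4,000 cells/well; 5 h settle, 37 C/5% CO2; cpd + HLM 0.5 mg/mL + NADPH 0.5 mg/mL (final); 16 h, 37 C; CellTiter-Glo, 30 min RT, luminescence.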
# [8] = p53 small molecule agonists, cell-based qHTS assay with rat liver microsomes: qHTS cell viability counter screen (AID 1963580); also: nearly all actives have a fitted effect of over 45% in size
# Procedure, shortened: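 Viability is assessed in parallel with the p53 reporter read: HCT-116 p53RE-bla cells receive compounds plus rat microsomes and NADPH (0.5 mg/mL final apiece), incubate 16 h at 37 C, and then CellTiter-Glo luminescence is recorded.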
# [9] = target: 5-hydroxytryptamine receptor 2A (Homo sapiens) (UniProt P28223); assay: 5-hydroxytryptamine receptor 2A (HTR2A) small molecule antagonists, cell-based qHTS assay (AID 1963586); also: nearly all actives have a fitted effect of over 45% in size
# Procedure, shortened: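 Antagonist-mode intracellular calcium assay: DOI (4 nM) added after 5 min compound pre-incubation at room temperature to dye-loaded HTR2A-CHO cells. Fluorescence followed for 3 min, sampled every second.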
# [10] = target: 5-hydroxytryptamine receptor 2A (Homo sapiens) (UniProt P28223); assay: 5-hydroxytryptamine receptor 2A (HTR2A) small molecule agonists, cell-based qHTS assay (AID 1963587); also: nearly all actives have a fitted effect of over 30% in size
# Procedure, shortened: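 CHO cells stably expressing human HTR2A, plated 18 h, loaded with calcium dye 1 h at 37 C. Agonist mode: compounds added and intracellular calcium fluorescence recorded kinetically for 2 min at 1 sec intervals.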
# [11] = target: Muscarinic acetylcholine receptor M1 (Homo sapiens) (UniProt P11229); assay: Cholinergic receptor muscarinic 1 (CHRM1) small molecule agonists, cell-based qHTS assay (AID 1963589); also: nearly all actives have a fitted effect of over 35% in size
# Procedure, shortened: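 Measures agonist-induced intracellular calcium rise. Stable human CHRM1 CHO line, 1 h dye load at 37 C, compounds from DMSO, kinetic fluorescence read.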
# [12] = cAMP Responsive Elements (CRE) small molecule antagonists, cell-based qHTS assay (AID 1963591; active = well fitted inhibition curve with a large enough effect in the signal ratio in the repeat runs, not every such curve was filed as active; the % refers to the signal ratio)
# Procedure, shortened: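 HEK293T cells carrying a CRE-driven beta-lactamase reporter receive compound and NKH477 (0.25 uM final) for 3 h. Fluorescence from LiveBLAzer B/G FRET substrate is read after 2 h at room temperature.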
# [13] = target: Beta-2 adrenergic receptor (Homo sapiens) (UniProt P07550); assay: Adrenergic beta2 receptor (ADRB2) small molecule antagonists, cell-based qHTS assay (AID 1963592); also: series mostly up to about 92 µM; nearly all actives have a fitted effect of over 50% in size
# Procedure, shortened: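 Cells (CHO, stable ADRB2 overexpression) incubated 18-20hr at 37C; compounds added from DMSO; agonist mix (1nM isoproterenol, 100uM IBMX, 25uM Ro-20-1724) added; 0.5hr RT; d2-cAMP and anti-cAMP-cryptate added; 1hr RT; 665/615 nm read.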
# [14] = target: Beta-2 adrenergic receptor (Homo sapiens) (UniProt P07550); assay: Adrenergic beta2 receptor (ADRB2) small molecule agonists, cell-based qHTS assay (AID 1963593);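 also: CHO cells stably overexpressing human ADRB2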
# Procedure, shortened: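 CHO cells stably over-expressing ADRB2 were plated overnight at 37C, then dosed with compounds plus a stimulation mix containing 100uM IBMX and 25uM Ro-20-1724 for 0.5hr at room temperature. cAMP was measured by HTRF competition, 1hr.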
# [15] = target: D(2) dopamine receptor (Homo sapiens) (UniProt P14416); assay: Dopamine D2 receptor (DRD2) small molecule agonists, cell-based qHTS assay (AID 1963594); also: nearly all actives have a fitted effect of over 35% in size
# Procedure, shortened: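 HEK293 cells stably expressing human DRD2, pre-treated with PDE inhibitor Ro20-1724 (0.1 mM final) and compound 10 min at room temperature, then stimulated with NKH477 (200nM […]) for 30 min. cAMP read by HTRF (665/620 nm).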
# [16] = target: D(2) dopamine receptor (Homo sapiens) (UniProt P14416); assay: Dopamine D2 receptor (DRD2) small molecule antagonists, cell-based qHTS assay (AID 1963595; active = well fitted inhibition curve with a large enough effect in the signal ratio in the repeat runs, with a control signal flat; the % refers to the signal ratio)
# Procedure, shortened: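 In this cell-based antagonist screen, compounds act for 10 min at room temperature before a 30 min challenge with 12 nM quinpirole and 200 nM NKH477. cAMP is quantified by HTRF competition in DRD2-HEK293 cells containing 0.1 mM Ro20-1724.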
# [17] = target: Muscarinic acetylcholine receptor M1 (Homo sapiens) (UniProt P11229); assay: Cholinergic receptor muscarinic 1 (CHRM1) small molecule antagonists, cell-based qHTS assay (AID 1963588); also: nearly all actives have a fitted effect of over 40% in size; also: potency is read from the fitted curve at half-maximal effect
# Procedure, shortened: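 CHRM1-CHO calcium-flux assay, antagonist mode. Cells were seeded 18 h, dye-loaded 1 h at 37 C and given compound for 5 min at RT, then acetylcholine was added at 50nM. FDSS fluorescence was read 3 min; 15 concentrations, three runs.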
# [18] = p53 small molecule agonists, cell-based qHTS assay: qHTS cell viability counter screen (AID 1963581); also: nearly all actives have a fitted effect of over 45% in size
# Procedure, shortened: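 Following 5 h attachment, HCT-116 p53RE-bla cells took up compound for 16 h at 37 C; the reporter was read with B/G FRET substrate (2 h RT), and viability then via CellTiter-Glo ATP luminescence.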
# [19] = cAMP Responsive Elements (CRE) small molecule agonists, cell-based qHTS assay (AID 1963590)
# Procedure, shortened: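 A CRE-responsive beta-lactamase reporter in HEK 293T cells was used. Treatment ran 3 h at 37 C; detection used LiveBLAzer B/G FRET substrate for 2 h at room temperature.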
# [20] = p53 small molecule agonists, cell-based qHTS assay (AID 1963582; active = well fitted activation curve with a large enough effect in the signal ratio in the repeat runs, not every such curve was filed as active; the % refers to the signal ratio)
# Procedure, shortened: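 In this cell-based concentration-response screen, a p53 response element drives beta-lactamase; cells received DMSO-borne compounds after 5 h culture and were incubated a further 16 h before FRET substrate development.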
# Chain of Gonadotropin-releasing hormone receptor (Homo sapiens) (P30968 whole entry, looked up): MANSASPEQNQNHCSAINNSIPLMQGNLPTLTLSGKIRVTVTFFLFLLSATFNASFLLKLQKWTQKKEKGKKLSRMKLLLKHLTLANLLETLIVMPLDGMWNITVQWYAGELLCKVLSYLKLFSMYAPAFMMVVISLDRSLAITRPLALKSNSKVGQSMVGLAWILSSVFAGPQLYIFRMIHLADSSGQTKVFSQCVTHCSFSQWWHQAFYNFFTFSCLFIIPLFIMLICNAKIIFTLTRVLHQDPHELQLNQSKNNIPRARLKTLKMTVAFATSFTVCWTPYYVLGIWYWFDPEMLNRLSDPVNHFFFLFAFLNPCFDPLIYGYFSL
# Chain of KiSS-1 receptor (Homo sapiens) (Q969F8 whole entry, looked up): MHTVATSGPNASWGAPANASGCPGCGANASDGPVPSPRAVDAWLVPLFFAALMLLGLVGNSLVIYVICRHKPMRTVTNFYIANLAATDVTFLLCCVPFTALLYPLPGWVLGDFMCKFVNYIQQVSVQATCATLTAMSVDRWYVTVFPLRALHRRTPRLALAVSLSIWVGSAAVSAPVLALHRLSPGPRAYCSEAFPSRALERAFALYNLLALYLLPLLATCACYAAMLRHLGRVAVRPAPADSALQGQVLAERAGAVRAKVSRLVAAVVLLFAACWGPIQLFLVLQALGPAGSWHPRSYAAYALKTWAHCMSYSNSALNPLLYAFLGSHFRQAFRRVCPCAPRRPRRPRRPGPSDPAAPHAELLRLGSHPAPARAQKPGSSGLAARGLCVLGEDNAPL
# Chain of D(2) dopamine receptor (Homo sapiens) (P14416 whole entry, looked up): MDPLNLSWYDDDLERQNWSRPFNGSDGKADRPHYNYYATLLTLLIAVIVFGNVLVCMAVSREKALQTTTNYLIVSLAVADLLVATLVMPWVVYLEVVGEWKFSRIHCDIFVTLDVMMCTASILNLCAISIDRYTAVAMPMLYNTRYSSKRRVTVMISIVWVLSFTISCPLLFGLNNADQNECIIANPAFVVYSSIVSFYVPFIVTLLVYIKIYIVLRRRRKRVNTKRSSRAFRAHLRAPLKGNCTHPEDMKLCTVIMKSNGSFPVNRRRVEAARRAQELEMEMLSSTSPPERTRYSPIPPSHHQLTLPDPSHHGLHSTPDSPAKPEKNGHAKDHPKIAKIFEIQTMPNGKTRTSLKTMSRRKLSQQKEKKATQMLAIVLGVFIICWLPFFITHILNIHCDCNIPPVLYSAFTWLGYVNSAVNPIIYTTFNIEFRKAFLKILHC
# Chain of Muscarinic acetylcholine receptor M1 (Homo sapiens) (P11229 whole entry, looked up): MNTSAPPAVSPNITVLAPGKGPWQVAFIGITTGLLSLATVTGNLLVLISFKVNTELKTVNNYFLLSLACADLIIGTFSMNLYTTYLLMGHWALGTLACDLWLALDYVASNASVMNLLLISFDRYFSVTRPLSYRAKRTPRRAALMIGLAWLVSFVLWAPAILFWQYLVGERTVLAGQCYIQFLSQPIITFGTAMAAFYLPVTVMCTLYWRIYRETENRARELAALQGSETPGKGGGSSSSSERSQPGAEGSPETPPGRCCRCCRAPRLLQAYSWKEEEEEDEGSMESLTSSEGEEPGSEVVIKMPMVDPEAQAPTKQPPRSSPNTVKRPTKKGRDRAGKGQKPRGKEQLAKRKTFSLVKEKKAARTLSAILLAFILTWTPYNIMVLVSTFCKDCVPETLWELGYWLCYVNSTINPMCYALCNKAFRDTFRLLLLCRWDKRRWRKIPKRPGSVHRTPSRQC
# Chain of Beta-2 adrenergic receptor (Homo sapiens) (P07550 whole entry, looked up): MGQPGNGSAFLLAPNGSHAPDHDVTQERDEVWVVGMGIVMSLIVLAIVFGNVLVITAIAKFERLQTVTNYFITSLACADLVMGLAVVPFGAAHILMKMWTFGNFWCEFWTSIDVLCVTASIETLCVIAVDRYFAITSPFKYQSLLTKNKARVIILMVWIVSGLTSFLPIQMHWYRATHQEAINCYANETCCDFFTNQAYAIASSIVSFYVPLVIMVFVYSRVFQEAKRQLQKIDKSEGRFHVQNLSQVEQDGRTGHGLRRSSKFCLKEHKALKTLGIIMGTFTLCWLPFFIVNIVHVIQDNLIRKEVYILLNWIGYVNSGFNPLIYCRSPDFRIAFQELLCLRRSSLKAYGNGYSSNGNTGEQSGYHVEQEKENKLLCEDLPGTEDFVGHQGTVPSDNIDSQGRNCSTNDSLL
# Chain of 5-hydroxytryptamine receptor 2A (Homo sapiens) (P28223 whole entry, looked up): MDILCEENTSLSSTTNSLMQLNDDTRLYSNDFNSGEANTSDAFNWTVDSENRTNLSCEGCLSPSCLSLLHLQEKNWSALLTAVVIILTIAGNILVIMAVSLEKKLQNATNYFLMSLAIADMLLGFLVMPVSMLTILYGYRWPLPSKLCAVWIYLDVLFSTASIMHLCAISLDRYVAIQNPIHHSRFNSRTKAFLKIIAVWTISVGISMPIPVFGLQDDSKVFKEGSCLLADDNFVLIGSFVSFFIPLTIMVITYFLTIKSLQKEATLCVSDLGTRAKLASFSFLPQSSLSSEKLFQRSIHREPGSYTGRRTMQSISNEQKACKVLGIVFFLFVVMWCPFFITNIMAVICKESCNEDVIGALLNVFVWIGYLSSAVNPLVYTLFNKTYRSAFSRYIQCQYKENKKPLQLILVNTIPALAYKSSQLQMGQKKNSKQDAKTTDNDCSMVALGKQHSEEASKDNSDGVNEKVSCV
SMILES,Potency [1],Potency [2],Potency [3],Potency [4],Potency [5],Potency [6],Potency [7],Potency [8],Potency [9],Potency [10],Potency [11],Potency [12],Potency [13],Potency [14],Potency [15],Potency [16],Potency [17],Potency [18],Potency [19],Potency [20]
COc1ccc(C(=O)c2ccc(C)cc2)c(O)c1,31 µM (active),inactive,inactive,inactive,inactive,inactive,inactive,inactive,inactive,inactive,inactive,inactive,inactive,inactive,inactive,inactive,,,,
CNC(=S)NC,inactive,inactive,inactive,inactive,inactive,inactive,inactive,inactive,inactive,inactive,,,inactive,,inactive,inactive,inactive,,,
CC1CCCCN1CCCOC(=O)c1ccc(OC2CCCCC2)cc1 (stereo not given),inactive,inactive,inactive,inactive,inactive,inactive,inactive,inactive,,,inactive,inactive,inactive,,inactive,inactive,0.365 µM (active),inactive,inactive,
O=C1CCCCCN1SSN1CCCCCC1=O,24.3 µM (active),inactive,inactive,inactive,inactive,inactive,inactive,inactive,,inactive,inactive,inactive,inactive,,inactive,inactive,inactive,inactive,,
Cc1cc(O)c2c(c1)C(=O)c1cc(O)cc(O)c1C2=O,33.6 µM (active),inactive,inactive,inactive,inactive,inactive,inactive,inactive,inactive,,inactive,,,inactive,inactive,inactive,inactive,inactive,,
C(=C(c1ccccc1)c1ccccc1)c1ccccc1,27.3 µM (active),inactive,inactive,inactive,inactive,inactive,inactive,inactive,inactive,inactive,,inactive,inactive,,inactive,inactive,inactive,,inactive,
COc1cc([N+](=O)[O-])ccc1N,inactive,inactive,inactive,inactive,inactive,inactive,inactive,inactive,inactive,inactive,inactive,inactive,inactive,inactive,,inactive,inactive,,inactive,inactive
O=C1Cc2cc(CCN3CCN(c4nsc5ccccc45)CC3)c(Cl)cc2N1,inactive,inactive,inactive,inactive,inactive,inactive,inactive,inactive,,inactive,inactive,,inactive,,inactive,,5.16 µM (active),,inactive,
